Here are results for 61 compounds from PubChem BioAssay AID463173 (ICCB-Longwood Screening Facility, Harvard Medical School, 2010).

Among all 52,000 compounds or so, about 4,300 (8.3%) were called active. Cut-off read from the data, not from the text of the source: active = survival mostly below about 52% (no sharp cut-off); inactive = mostly above about 56%. Shown is part of a subset that was picked to be rich in actives.

The test system of this assay is DeltatarO mutant. In words: growth inhibition of S. aureus wild type versus tarO mutant, primary screen, teichoic acid synthesis inhibitors, RN4220, OD600 (AID 463173). The note with it: OD600, 18 h, active compounds read low, screened at 18.75 µg/mL (by protocol).
Take `CN1c2ccc(Cl)cc2-c2nc(SCC(=O)NCc3ccc(F)cc3)ncc2S1(=O)=O`: the survival is 117% (inactive).

As for `CCC1CCCCN1Cc1cn2c(-c3ccc(Br)cc3)nnc2s1` (stereo unspecified), the survival was 80% (inactive). Consider `CCOC(=O)c1noc2nc(C)n(Cc3cccc(C#N)c3)c(=O)c12`, for which the survival was 87% (inactive). With `O=C(COc1ccccc1)Nc1ccccc1C(=O)OCc1cc(=O)n2nc(C3CC3)sc2n1`, the survival is 89% (inactive). For `COc1ccc(NC(=O)CC(C)S(=O)(=O)c2cc3c(cc2C)NC(=O)CO3)cc1OC` (stereo unspecified), the survival is 88% (inactive). For `Cc1ccc(-c2nc3cc(C(C)C)ccc3o2)cc1NC(=O)c1cc([N+](=O)[O-])ccc1N1CCOCC1`, the survival is 62% (inactive). Turning to `CCOc1ccc(CC(=O)NCc2ccc3c(c2)CCN3C(=O)c2ccccc2)cc1OCC`, the survival is 72% (inactive). As for `Cc1cccc(-c2cc(-c3ccccc3)nc(SCC(=O)Nc3ccccc3)c2C#N)c1`, the survival is 67% (inactive). Regarding `Fc1ccc(Nc2nc3nonc3nc2Nc2cccc(C(F)(F)F)c2)cc1`, the survival was -2% (active).

As to `CCOc1ccc(CCNC(=O)c2cc3c(=O)n(CC)c4ccccc4c3s2)cc1OCC`, the survival was 60% (inactive).

As to `COc1ccc(OCc2nc3c4c(-c5ccc(OC)cc5)c(-c5ccc(OC)cc5)oc4ncn3n2)cc1`, the survival is 70% (inactive). On to `Cc1cc(Cl)ccc1NC(=O)c1cccc(NC(=O)N2CCSc3ncccc32)c1`, for which the survival was 74% (inactive). Under `COc1cccc(N2CC(NC(=O)c3ccc(S(=O)(=O)N4CCCCC4)cc3)CC2=O)c1` (stereo unspecified) stands 92% (inactive); under `CC1(C)C(=O)N(CC(=O)Nc2ccc(Cl)cc2)c2ccccc21`, 83% (inactive). For `CCC(=O)Nc1cccc(OCc2cc(=O)n3cc(C)ccc3n2)c1` the value was 55% (inactive); for `Cc1ccc(NC(=O)CSc2nnc3scc(-c4ccccc4)n23)cc1`, 15% (active). On to `COc1ccccc1NC(=O)N1CC=C(c2c[nH]c3ccccc23)CC1`, for which the survival is 42% (active).

`CCc1ccccc1NC(=O)c1cnn2c(C(F)(F)F)cc(-c3ccc(OC)c(OC)c3)nc12`: the survival is 46% (active). As for `CC(C)(C)c1ccc(OCC(=O)NC(Cc2c[nH]c3ccccc23)C(=O)O)cc1` (stereo unspecified), the survival is 56% (inactive). As for `COc1ccc(S(=O)(=O)N(C)Cc2nc(-c3cccc(C)c3)no2)cc1`, the survival was 51% (inactive). Turning to `Cc1ccc(NC(=O)Cn2c(=O)n(Cc3ccc4c(c3)OCO4)c(=O)c3ccc(C(=O)NC4CCCCC4)cc32)c(C)c1`, the survival was 100% (inactive).

On to `CCn1c(C(=O)NCc2ccc(F)cc2)cc2oc3ccccc3c21`, for which the survival was 89% (inactive). As for `CCc1ccc(-c2nn(CC(=O)NC3CCCCC3)c3c2cnc2ccc(F)cc23)cc1`, the survival was 72% (inactive). `CC1CCN(c2nc3c(S(=O)(=O)c4ccc(Cl)cc4)nnn3c3ccsc23)CC1`: the survival was 113% (inactive). As to `CCCNC(=O)CCn1nc(-c2ccccc2)c2ccccc2c1=O`, the survival is 70% (inactive). Turning to `O=c1ccc(-c2ccccc2)nn1Cc1ccc(F)cc1Cl`, the survival is 49% (inactive).

For `CCCCN(C)C(=O)CN1C(=O)c2cccnc2Oc2ccc(Cl)cc21`, the survival is 89% (inactive). For `CCOc1ccc(NC(=O)NCc2cccn2Cc2ccccc2)cc1`, the survival was 72% (inactive). For `CC1CCN(C(=O)c2cc(-c3ccc(Br)cc3)on2)CC1` the value was 51% (inactive); for `Cc1ccccc1C(=O)Nc1sc2c(c1C(=O)O)CCC(C(C)(C)C)C2` (stereo unspecified), -2% (active).

On to `Cc1ccc(CCNC(=O)c2ccc3c(=O)n(-c4ccccc4)c(=O)[nH]c3c2)cc1`, for which the survival was 86% (inactive).

As to `COc1ccc(N2CCN(C(=O)c3cc4c(s3)-c3ccccc3OC4)CC2)cc1`, the survival is 114% (inactive). As for `Cc1c(C)n(Cc2ccccc2)c2ccc(C(=O)NCCc3ccccc3Cl)cc12`, the survival was 84% (inactive). Turning to `CCOC(=O)Cc1ccc(NC(=O)N2CC(C)Oc3ccc(Cl)cc32)cc1` (stereo unspecified), the survival was 55% (inactive). Turning to `COc1cc(C(=O)Nc2cccc(OCc3cc(=O)n4cc(C)sc4n3)c2)cc(OC)c1OC`, the survival is 90% (inactive).

As to `COc1ccc(C(=O)Nc2cc(-c3nc4ncccc4o3)ccc2C)cc1Br`, the survival was 40% (active). On to `CCN(CC)CCNC(=O)c1c2c(nc3ccccc13)C(=O)N(C1CCCCC1)C2`, for which the survival was 94% (inactive).

Regarding `CCCOc1ccc(-c2cc(C(F)(F)F)c(C#N)c(SCCC(=O)O)n2)cc1`, the survival is 29% (active). Under `Cn1nnnc1SCCCNCc1ccc(-c2ccc(F)c(Cl)c2)o1` stands 82% (inactive); under `O=C(NCCc1ccccc1)c1cc(Sc2ccc(F)cc2F)nc2ccccc12`, 98% (inactive); under `O=C(CSC1=NCCN1)C1COc2ccccc2O1` (stereo unspecified), 88% (inactive). For the compound `Cc1ccc(CCNS(=O)(=O)c2ccc3c(c2)C(C(C)C)C(=O)N3)cc1` (stereo unspecified), the survival was 116% (inactive).

As to `N#Cc1nc(COc2cccc(Cl)c2)oc1NCCc1ccccc1`, the survival was 39% (active).

For `COc1c(Cl)cc(Cl)cc1/C=C(\C#N)c1nc(-c2ccc(Cl)cc2)cs1`, the survival was 122% (inactive). For `O=C(CCn1cnc2ccccc2c1=O)NCc1ccccc1`, the survival was 109% (inactive).

For `CCOc1ccc(N(C(C)C(=O)NCCSc2ccc(C)cc2)S(C)(=O)=O)cc1` (stereo unspecified), the survival was 45% (inactive). Take `Cc1ccc(CN2CCCN(Cc3c(C)cc(C)cc3C)S2(=O)=O)cc1`: the survival was 91% (inactive). Under `CC(C)Oc1ccc(CNC(=O)c2ccc3nc(SCc4ccc(F)cc4)n(C)c3c2)cc1` stands 101% (inactive); under `C#CCSc1nc2sc3c(c2c(=O)n1Cc1ccccc1)CCCC3`, 33% (active). `Cc1c2cnn(CC(=O)N3CCN(c4ccccc4)CC3)c(=O)c2c(C)n1Cc1ccc(F)cc1`: the survival is 67% (inactive). Turning to `COc1ccc(CCNC(=O)Cn2c(-c3cccs3)cc3cc(F)ccc32)cc1OC`, the survival is 83% (inactive). Regarding `O=C(COc1ccc2ccccc2c1)NC1CC(=O)N(c2ccc(F)cc2)C1` (stereo unspecified), the survival is 69% (inactive).

Regarding `CN(c1ccccc1)S(=O)(=O)c1nnc(NC(=O)COc2ccccc2)s1`, the survival is 56% (inactive). In the case of `Cc1ccccc1-c1nc(CS(=O)(=O)CC(=O)N2CCN(c3ccccc3)CC2)c(C)o1`, the survival is 65% (inactive). On to `COc1cc(/C=C/c2nc(C#N)c(NC3CCCCC3)o2)cc(OC)c1OC`, for which the survival was 32% (active). Regarding `O=C(COc1ccccc1Cl)Nc1ccc2oc(-c3ccccc3F)nc2c1`, the survival was 67% (active). For `COc1ccccc1N(CC(=O)Nc1ccccc1C(F)(F)F)S(=O)(=O)c1ccc(C)cc1` the value was 64% (inactive); for `COc1ccc(NC(=O)CSc2nnc(NC(=O)Nc3ccccc3)s2)c(OC)c1`, 47% (active). For the compound `Cn1cc(-c2cc3n(n2)CCC(=O)N3CCCC(=O)NCc2ccccc2)c2ccccc21`, the survival was 92% (inactive). On to `COc1ccccc1C(=O)N(Cc1nc(-c2cccc(C)c2)no1)C(C)C`, for which the survival is 62% (inactive). Consider `CCN(C(=O)Cn1ncc2c1-c1cc(C)ccc1OC2)c1cc(Cl)ccc1OC`, for which the survival is 31% (active).
